The campaign covered roughly 39,000 compounds. About 1,500 (3.8%) were called active. The list comes from a sample in which actives are over-represented; it also holds similar structures and randomly drawn compounds.
The compounds below were run on HSkMC (human skeletal muscle cells) (assay: cytotoxicity call (relative viability < 0.9)). Conditions: 10 µM.

| SMILES | cytotoxicity call |
| --- | --- |
| C[C@@H]1CN([C@H](C)CO)C(=O)c2cc(NC(=O)Nc3ccc(C(F)(F)F)cc3)ccc2O[C@H]1CN(C)Cc1ccc(C(F)(F)F)cc1 | active |
| CO[C@H](CN(C)S(=O)(=O)c1ccc(C)cc1)[C@H](C)CN([C@@H](C)CO)S(=O)(=O)c1cccc(Cl)c1 | inactive |
| CCN(CC)CCS(=O)(=O)[C@@H]1CCN2C(=O)c3coc(n3)CC(=O)C[C@H](O)/C=C(C)/C=C\CNC(=O)/C=C/[C@@H](C)[C@H](C(C)C)OC(=O)[C@@H]12 | inactive |
| CN(C)CC(=O)N1[C@@H]2Cn3c(ccc(C4=CCCC4)c3=O)[C@H]1[C@@H](C(=O)NCC1CC1)[C@@H]2CO | inactive |
| O=C(C[C@H]1CC[C@H]2[C@@H](COC[C@H](O)CN2C(=O)c2cnccn2)O1)NCc1ccc(Oc2ccccc2)cc1 | inactive |
| C[C@@H]1CN([C@H](C)CO)S(=O)(=O)c2ccc(C#C[C@@H](C)O)cc2O[C@H]1CN(C)C | inactive |
| Cc1cc(O[C@@H](CCC(F)(F)F)c2ccc(C(=O)NCCC(=O)O)cc2)cc(C)c1-c1ccc(C(C)(C)C)cc1 | active |
| C[C@H](CO)N1C[C@H](C)[C@@H](CN(C)CC2CCCCC2)Oc2c(NC(=O)Nc3ccc(C(F)(F)F)cc3)cccc2C1=O | active |
| Cc1noc(C)c1NC(=O)N(C)C[C@@H]1OCCCC[C@H](C)Oc2ccc(NS(=O)(=O)c3ccc(Cl)cc3)cc2C(=O)N([C@H](C)CO)C[C@@H]1C | inactive |
| COc1ccc(CN(C)C[C@@H]2Oc3ccc(NS(=O)(=O)c4cn(C)cn4)cc3CC(=O)N([C@H](C)CO)C[C@H]2C)cc1 | inactive |
| C[C@@H]1CN([C@@H](C)CO)C(=O)Cc2cc(NS(=O)(=O)c3ccc(Cl)cc3)ccc2O[C@H]1CN(C)Cc1ccc(-c2ccccc2)cc1 | active |
| COc1cccc(NC(=O)C[C@@H]2CC[C@H]3[C@H](COc4ccc(NC(=O)C5CCOCC5)cc4C(=O)N3C)O2)c1 | inactive |
| O=C1CN(S(=O)(=O)Cc2ccccc2)C[C@H]2[C@@H](c3ccc(C#Cc4cccc(F)c4)cc3)[C@H](CO)N12 | inactive |
| COCC(=O)Nc1ccc2c(c1)C(=O)N(C)C[C@@H](OC)[C@@H](C)CN(C(=O)Cc1cccnc1)[C@@H](C)CO2 | inactive |
| COc1ccc(S(=O)(=O)N2C[C@H](O)COC[C@@H]3O[C@@H](CC(=O)N[C@H]4CCN(Cc5ccccc5)C4)CC[C@H]32)cc1 | inactive |
| O=C(c1cn(Cc2cncn2Cc2ccc(Br)cc2)cc1-c1cccc2ccccc12)N1CCOCC1 | active |
| N=C(N)N/N=C1\CCc2c(C(=N)N)cccc21 | active |
| COc1ccc2cc(-c3cc(-c4cc(Cl)cc(Cl)c4)nn3[C@@H](C)c3ccc(C(=O)NCCC(=O)O)cc3)ccc2c1 | active |
| COc1ccc(CN(C)C[C@H]2Oc3c(NC(=O)c4ccc(-c5nccs5)cc4)cccc3C(=O)N([C@H](C)CO)C[C@@H]2C)cc1 | inactive |
| C[C@H](CO)N1C[C@H](C)[C@H](CN(C)Cc2ccc(C(=O)O)cc2)Oc2ccc(NC(=O)c3ccncc3)cc2CC1=O | inactive |
| COC1=C(N)C(=O)c2nc(-c3nc(C(=O)O)c(C)c(-c4ccc(OC)c(OC)c4O)c3N)ccc2C1=O | active |
| C[C@@H]1CCCCO[C@H](CN(C)Cc2ccc(C(=O)O)cc2)[C@H](C)CN([C@H](C)CO)C(=O)c2cc(NC(=O)Nc3cccc4ccccc34)ccc2O1 | inactive |
| C[C@H](CO)N1C[C@H](C)[C@H](CN(C)CC2CC2)Oc2c(NS(=O)(=O)c3ccccc3)cccc2C1=O | inactive |
| C[C@@H]1CN([C@H](C)CO)C(=O)c2cc(NC(=O)Cn3cnnn3)ccc2O[C@@H]1CN(C)C(=O)Nc1ccc(C(F)(F)F)cc1 | inactive |
| CC1=CC(=O)c2ccccc2C1=O | inactive |

| SMILES | cytotoxicity call |
| --- | --- |
| CCc1nc(C(N)=O)c(Nc2ccc(N3CCC(N4CCN(C)CC4)CC3)c(OC)c2)nc1NC1CCOCC1 | inactive |
| CCN1C(=O)[C@H]2[C@@H](O)CS[C@H]2C1=O | inactive |
| Cc1noc(C)c1NC(=O)Nc1ccc2c(c1)C(=O)N([C@H](C)CO)C[C@@H](C)[C@@H](CN(C)Cc1ccc(Oc3ccccc3)cc1)O2 | inactive |
| C[C@@H]1CN([C@H](C)CO)C(=O)c2cc(NC(=O)Cc3ccccc3)ccc2O[C@@H]1CN(C)C(=O)Nc1ccc(C(F)(F)F)cc1 | inactive |
| Cc1cccc(-n2cc(CN)cn2)c1 | inactive |
| CN[C@H]1CC[C@@H](c2ccc(Cl)c(Cl)c2)c2ccccc21 | inactive |
| C=CCC[C@@H](Cc1ccc(F)cc1)C(=O)O[C@H](CNC(=O)[C@@H](CC=C)CC(=O)N[C@H](CO)Cc1ccccc1)c1ccccc1 | inactive |
| C[C@H](CO)N1C[C@H](C)[C@@H](CN(C)CC2CCCCC2)OCCCC[C@H](C)Oc2ccc(NC(=O)Nc3ccc(C(F)(F)F)cc3)cc2C1=O | active |
| C[C@H]1CN([C@@H](C)CO)S(=O)(=O)c2ccc(C#CC3CC3)cc2O[C@H]1CN(C)C(=O)c1cccc(F)c1 | inactive |
| O=C(C[C@@H]1CC=CC[C@@H](NC(=O)OCC2c3ccccc3-c3ccccc32)C(=O)OC[C@H](Cc2ccccc2)NC1=O)N[C@H](CO)Cc1ccccc1 | inactive |
| C[C@@H]1CN([C@@H](C)CO)C(=O)c2cccc(NC(=O)Nc3ccccc3)c2O[C@@H]1CN(C)Cc1ccc(Oc2ccccc2)cc1 | inactive |
| C[C@H](CO)N1C[C@H](C)[C@@H](CN(C)C(=O)Nc2ccc(C(F)(F)F)cc2)Oc2ccc(NC(=O)Cc3cn(C)c4ccccc34)cc2C1=O | inactive |
| OCc1cccc(CO)n1 | inactive |
| COc1ccc(CN(C)C[C@H]2Oc3c(NC(=O)Nc4ccc(C(F)(F)F)cc4)cccc3C(=O)N([C@@H](C)CO)C[C@H]2C)cc1 | inactive |
| C[C@H](CO)N1C[C@H](C)[C@H](CN(C)S(=O)(=O)c2cccs2)Oc2ccc(NS(=O)(=O)c3cccs3)cc2C1=O | inactive |
| C[C@@H]1CCCCO[C@H](CN(C)Cc2ccc(Cl)c(Cl)c2)[C@@H](C)CN([C@@H](C)CO)C(=O)c2cc(NC(=O)Nc3ccc4c(c3)OCO4)ccc2O1 | inactive |
| C[C@@H]1CCCCO[C@@H](CN(C)S(C)(=O)=O)[C@H](C)CN([C@@H](C)CO)C(=O)c2cc(NC(=O)CCCN(C)C)ccc2O1 | inactive |
| CCCCCS(=O)(=O)CCCCCCCCCCn1c(-c2ccc(O)cc2)c(C)c2cc(O)ccc21 | active |
| COC(=O)C[C@H]1CC[C@@H]2[C@H](COC[C@@H](O)CN2S(=O)(=O)c2ccc(F)cc2)O1 | inactive |
| COCCCNc1ncnc(N)c1[N+](=O)[O-] | inactive |
| C[C@@H]1CN([C@@H](C)CO)C(=O)c2cc(NC(=O)Nc3ccccc3)ccc2O[C@H]1CN(C)C(=O)Nc1ccc(C(F)(F)F)cc1 | inactive |
| C[C@H]1CN([C@@H](C)CO)C(=O)c2cc(NC(=O)Nc3ccc(C(F)(F)F)cc3)ccc2O[C@@H]1CN(C)CC1CCCCC1 | inactive |
| C[C@H]1CN([C@@H](C)CO)C(=O)c2cccc(NC(=O)Nc3cccc4ccccc34)c2O[C@H]1CN(C)C(=O)NC1CCCCC1 | inactive |
| COc1ccc(S(=O)(=O)N(C)C[C@@H]2OCCCC[C@@H](C)Oc3ccc(NS(=O)(=O)c4cn(C)cn4)cc3C(=O)N([C@@H](C)CO)C[C@H]2C)cc1 | inactive |
| COc1ccc(S(=O)(=O)Nc2ccc3c(c2)C(=O)N([C@H](C)CO)C[C@H](C)[C@H](CN(C)Cc2ccc(C(=O)Nc4ccccc4N)cc2)OCCCC[C@@H](C)O3)cc1 | inactive |
